The full list was thinned out, with hits kept by preference.
Sa growth 42C: inhibitors of Staphylococcus aureus growth at 42 °C; S. aureus RN4220 growth, OD600, 20 h; active compounds read low; relative growth, % (test concentration not listed); 0.53% of 170,000 active; AID 720641;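 active = relative growth at most 50% at the other temperature and 20+ points below 30 °C, or under 10% at both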
S aureus helic: blocks Staphylococcus aureus DNA helicase; purified S. aureus helicase, fluorescence unwinding assay; inhibition, % (test concentration not listed); 0.05% of 120,000 active; in the data active = inhibition above about 25%, passing the limit was not always enough;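 note: 0% = mean of negative control wells and 100% = mean of positive control wells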
Starred values were filed as active, the others as inactive; · = no result given.

SMILES	Sa growth 42C	S aureus helic
CCOC(=O)c1cn2c3c(c(F)c(F)cc3c1=O)OCC2C (stereo not drawn)	100.8	-14.0
Cc1nc2c(C(=O)NCCc3ccc(Cl)cc3)c[nH]n2c(=O)c1Cc1ccccc1F	1.1*	·
CCNc1nc(SCc2ccc(Cl)cc2)nc2sc3c(c12)CCN(C)C3	10.0*	·
CC1COC2=C(N3CCN(C)CC3)C(F)=CC3C(=O)C(C(=O)O)=CN1C23 (stereo not drawn)	-0.5*	-3.0
Cc1ccc(CNC(=O)c2c[nH]n3c(=O)c(Cc4ccc(F)cc4Cl)c(C)nc23)cc1	0.6*	·
CCOC(NC(=O)Nc1ccc(Br)cc1)(C(F)(F)F)C(F)(F)F	-0.7*	·
O=c1c2ccc(-c3n[nH]c(=S)o3)cc2nc2n1CCCCC2	91.7	8.0
Cc1c(C#N)c(N)n(Cc2cc(C(F)(F)F)cc(C(F)(F)F)c2)c1C	-0.1*	14.0
Cc1cc(N2CCN(C)CC2)ccc1NC(=O)CNC(=O)C12CC3CC(CC(C3)C1)C2	90.4	3.0
COC(=O)c1ccccc1NC(=O)c1ccc2nc(N3CCCCC3)sc2c1	100.0	-19.0
CCn1cc(C(=O)NN)c(=O)c2cc(F)c(N3CCCC3)cc21	74.4	-3.0
CN(C)c1ccc(/C=C2\CCC(C3CCCC3)C2=O)cc1 (stereo not drawn)	95.1	3.0
O=C1NC2(CCCCC2)C(=O)N1Cc1nnc(-c2ccccc2)o1	87.5	-6.0
CCn1cc(C(=O)O)c(=O)c2cc(F)c(N(C)CCc3ccc(OC)c(OC)c3)cc21	0.0*	23.0
CN(C)CCc1cc2c(c3c1ccc1ccccc13)OCO2	109.5	45.0*
CC(NC(=O)Cc1ccccc1)C(c1ccccc1)N1CCOCC1 (stereo not drawn)	99.8	5.0
O=C(N/N=C/c1nc2ccccc2[nH]1)c1ccccc1	88.7	1.0
COC(=O)c1c(O)c2ccccc2oc1=O	101.6	·
CN1CCC(N(C)C(=O)c2cccc(S(=O)(=O)N3CCN(c4ccccc4)CC3)c2)CC1	99.0	-13.0
O=C(Oc1c(Cl)cc(Cl)c2cccnc12)c1ccco1	1.7*	32.0
O=C(NC1CCCCCC1)[C@@H]1CCCN1S(=O)(=O)c1ccc2c(c1)OCCO2	87.7	-8.0
CCCc1nc(N)c(C#N)c(-c2ccc(F)cc2)c1CC	108.4	1.0
CCOc1cccc(OCC)c2c(C)nc(C)c1-2	105.1	7.0
CN(C)[C@@H]1C(=O)C(C(=O)NCN2CCCC2)=C(O)[C@@]2(O)C(=O)C3=C(O)c4c(O)cccc4[C@@](C)(O)[C@H]3C[C@@H]12	12.5	·
N=C1/C(=C/c2ccc(SC3CCCCC3)o2)C(=O)N=C2SC=CN12	8.4*	-15.0
SMILES	Sa growth 42C	S aureus helic
Cn1nnnc1SCC(=O)NN1C(=O)NC(C)(c2ccccc2)C1=O (stereo not drawn)	101.3	28.0
Cc1cc2oc(=O)cc(Cn3ccsc3=N)c2cc1C(C)C	49.6*	6.0
COc1cc(C=C2C(=O)NC(=O)NC2=O)cc(Br)c1OCc1c(C)no[n+]1[O-]	96.4	-12.0
NC1CCN(c2c(F)cc3c(=O)c(C(=O)O)cn(C4CC4)c3c2Cl)C1 (stereo not drawn)	-0.9*	·
O=c1c(-c2ccn(-c3ccccc3)n2)c(O)c2ccccc2n1-c1ccccc1	98.9	-3.0
CCOc1ccc(CNC(=O)c2ccc(CS(=O)Cc3ccc(Cl)cc3)o2)cc1 (stereo not drawn)	110.9	·
CCN(CC)Cc1nc2sc(C)c(C)c2c(=S)[nH]1	-0.7*	-13.0
CN(C)C(Cc1ccccc1)C(=O)c1cccn1C (stereo not drawn)	100.0	3.0
COc1ccc(CCN=C=S)cc1	9.0*	23.0
Cc1nc2c(C(=O)NCc3ccccc3)cnn2c(C)c1Cc1ccc(F)cc1	93.9	·
O=C(CSc1nnc(-c2ccco2)o1)c1cc2c3c(c1)CC(=O)N3CCC2	70.5	-16.0
O=C(Oc1ccccc1Cl)c1cc(-c2ccc3c(c2)OCCO3)on1	-0.1*	·
CN1CCN(c2ccc(Nc3ccnc4cc(Cl)ccc34)cc2Cl)CC1	98.2	6.0
O=c1ccc(-c2ccc(Cl)cc2)n[nH]1	92.8	-35.0
CCCCn1c(O)c(N=NC(=O)c2ccccc2)c2ccccc21	3.7*	7.0
Cc1ccccc1OC(=O)c1cc(-c2ccc3c(c2)OCCO3)on1	45.3	·
Cc1noc(C)c1C(=O)NCc1ccc(S(N)(=O)=O)cc1	79.8	4.0
CCN(C(=O)Cn1nc(-c2ccc(OC)cc2)ccc1=O)c1cccc(C)c1	97.9	·
N#CC(C#N)=C(Nc1ccccc1Cl)SCc1cccc(F)c1	0.1*	1.0
CCCc1cc(=O)[nH]c(SCC(=O)N(CC(C)C)C2CCS(=O)(=O)C2)n1 (stereo not drawn)	80.0	-5.0
C[N+](C)(CCOc1ccccc1)Cc1ccccc1 (tested in a mixture with another compound)	83.4	9.0
COc1ccc(CCNC(=O)c2c[nH]n3c(=O)c(Cc4ccccc4Cl)c(C)nc23)cc1OC	0.7*	·
CN(C(=O)Cn1c(=O)oc2ccccc21)c1ccccc1	106.2	-9.0
